Results published in PubChem BioAssay.
“And” between values parts separate entries of the source, which are not always exact repeats. Equal entries are not always repeated. Records with an inconclusive call do not appear. The source made the active and inactive calls. Cut-off read from the data, not from the text of the source, unless noted: active = inhibition above about 80%; inactive = the rest.

Experiments:
[1] = viability loss in pontine glioma line – cell-based, SU-DIPG-XXV, MIPE5.0, CellTiter-Glo, qHTS, dose response (AID 1347065; cut-off not given, nearly all actives have AC50 up to about 26 µM;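 note: cells exposed to compound for 48 hours before ATP readout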); conditions: CellTiter-Glo ATP luminescence
[2] = JHH-DIPG-1 glioma cell viability, MIPE5.0 library, CellTiter-Glo luminescence, qHTS (AID 1347067; cut-off not given, nearly all actives have AC50 up to about 26 µM;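 note: cells exposed to compound for 48 hours before readout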); conditions: JHH-DIPG-1 glioma viability, CellTiter-Glo ATP luminescence
[3] = SU-DIPG-XXV glioma cell viability, MIPE5.0 library, qHTS (AID 1347068; cut-off not given, nearly all actives have IC50 up to about 30 µM;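 for IC50: cells exposed to compound for 48 hours before viability readout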)
[4] = LFS_MB_P medulloblastoma growth inhibition, cell-based, chromothripsis tumors, cisplatin or BGB combos (AID 1671449); conditions: LFS_MB_P medulloblastoma cells;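 note: cells exposed for 96 hours; 0% = vehicle DMSO and 100% = killing by high DMSO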
[5] = HDN33 neuroblastoma growth inhibition, cell-based, chromothripsis tumors, cisplatin or BGB combos (AID 1671450); conditions: HDN33 neuroblastoma cells, stronger effect = higher value;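 note: cells exposed to compound for four days; 0% = vehicle DMSO and 100% = cell killing by high DMSO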
[6] = ICB984 medulloblastoma cell growth inhibition, synergistic combos for chromothripsis tumors, cisplatin or BGB combos (AID 1671451; call rule not given here;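 note: cells exposed for 96 hours before readout; 0% = vehicle DMSO and 100% = killing by high DMSO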); conditions: ICB984 medulloblastoma cells, drug combinations, stronger effect = higher value
[7] = LFS_MB_1R medulloblastoma cell growth inhibition, synergistic combos for chromothripsis tumors, cisplatin or BGB combos (AID 1671452); conditions: LFS_MB_1R medulloblastoma cells, stronger effect = higher value;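 note: cells exposed for 96 hours before readout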
[8] = HTB85 osteosarcoma cell growth inhibition, synergistic combos for chromothripsis tumors, BGB or cisplatin IC20 combos (AID 1671453); conditions: HTB85 osteosarcoma cells, drug combinations, stronger effect = higher value;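 note: cells exposed for 96 hours before readout; 0% = vehicle DMSO and 100% = high DMSO killing control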
[9] = CRL2098 osteosarcoma cell growth inhibition, synergistic combos for chromothripsis tumors, BGB or cisplatin IC20 combos (AID 1671454); conditions: CRL2098 osteosarcoma cells, drug combinations, stronger effect = higher value;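 note: cells exposed for 96 h before readout; 0% = vehicle DMSO and 100% = killing by high DMSO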
[10] = HD-MB03 medulloblastoma cell growth inhibition, synergistic combos for chromothripsis tumors, BGB or cisplatin IC20 combos (AID 1671455; in the data active = inhibition above about 83%;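 note: 0% = vehicle DMSO and 100% = high DMSO as cytotoxic control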); conditions: HD-MB03 medulloblastoma cells, stronger effect = higher value
[11] = UWB1.289 ovarian carcinoma cell growth inhibition, synergistic combos for chromothripsis tumors, BGB or cisplatin combos (AID 1671456); conditions: UWB1.289 ovarian carcinoma cells, stronger effect = higher value;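 note: cells exposed to compound for four days; 0% = vehicle DMSO and 100% = killing by high DMSO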
[12] = LFS_MB_2R medulloblastoma cell growth inhibition, synergistic combos for chromothripsis tumors, cisplatin combos (AID 1671457); conditions: LFS_MB_2R medulloblastoma cells, stronger effect = higher value;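 note: cells exposed to compound for four days before readout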
[13] = MDA-MB-436 breast carcinoma cell growth inhibition, synergistic combos for chromothripsis tumors, BGB or cisplatin combos (AID 1671458; call rule not given here;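 note: cells exposed for 96 hours; 0% = vehicle DMSO and 100% = killing by high DMSO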); conditions: MDA-MB-436 breast carcinoma growth inhibition, drug combinations, stronger effect = higher value
[14] = UWB1.289_BRCA1 ovarian cancer growth, cell-based, BGB or cisplatin combinations (AID 1671459); conditions: UWB1.289 BRCA1 ovarian carcinoma, drug combinations, stronger effect = higher value
[15] = human astrocyte viability loss, single and combined drugs, cytotoxicity control for chromothriptic childhood tumor combination screen, cell-based, BGB or cisplatin IC20 combos (AID 1671460); conditions: Human astrocytes, drug combinations, stronger effect = higher value;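 note: cells exposed to compounds for 96 hours before viability readout; 0% = vehicle and 100% = killing control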
[16] = growth inhibition of BT084 medulloblastoma cells, cell-based, ICGC_MB145, cisplatin and BGB IC40 combos (AID 1671461); conditions: drug combinations, stronger effect = higher value;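 note: cells exposed to drugs for 96 hours; 0% = vehicle DMSO and 100% = high DMSO full killing control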
[17] = growth inhibition of RCMB18 medulloblastoma cells, cell-based, cisplatin and BGB IC40 combos (AID 1671462); conditions: stronger effect = higher value;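 note: cells exposed to compound for four days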
[18] = growth inhibition of CRL1545 osteosarcoma cells, cell-based, cisplatin and BGB IC20 combos (AID 1671464); conditions: stronger effect = higher value;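 note: cells exposed to compound for 96 hours before readout; 0% = vehicle DMSO and 100% = high DMSO killing control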
[19] = measured here: combination with BGB IC40, at 0.05 µM
[20] = measured here: with BGB IC20 combination, at 0.5 µM
[21] = measured here: with cisplatin IC20 combination, at 0.5 µM
[22] = measured here: combination with cisplatin, at 0.5 µM
[23] = measured here: combination with cisplatin, at 5 µM

For `Nc1ccc(F)cc1NC(=O)c1ccc(CNC(=O)/C=C/c2cccnc2)cc1`, the AC50 [1] was 5.9 µM (active), the AC50 [2] was 9.34 µM (active) and the IC50 [3] was 16.6 µM (active). For the same compound, the inhibition ([4]; at 0.5 µM, stronger effect = higher value) was -9.27% (inactive) and 17.5% (inactive), the inhibition ([4]; measured here: combination with BGB IC20, at 0.005 µM) was -31.2% and 6.89% and the inhibition ([4]; measured here: combination with BGB IC40, at 0.005 µM) was -55.6% and -31.5%. For the same compound, the inhibition [4, 19] was -32.7% and -5.83%, the inhibition ([4]; measured here: combination with cisplatin, at 0.5 µM, stronger effect = higher value) was 16% and 62.9% and the inhibition ([4]; measured here: combination with cisplatin, at 5 µM, stronger effect = higher value) was 108% and 116%. For the same compound, the inhibition ([5]; BGB combo, at 5 µM) was 80.7%, the inhibition ([5]; at 0.5 µM) was 12.4% (inactive) and 12.7% (inactive) and the inhibition ([5]; cisplatin combo, at 5 µM) was 80.6% and 84.9%. The inhibition [5, 20] was 1.48% and 7.37%, the inhibition [5, 21] was 26.1% and 17.9% and the inhibition ([5]; single agent, at 5 µM) was 78.9% and 79.8%. For the same compound, the inhibition ([6]; BGB IC20 combo, at 0.005 µM) was 6.31% and 11.4%, the inhibition ([6]; BGB IC40 combo, at 0.005 µM) was 6.94% and 2.58% and the inhibition ([6]; BGB IC40 combo, at 0.05 µM) was 84.2% and 81%. The inhibition ([6]; at 0.5 µM) was -12.1% (inactive) and -33.8% (inactive), the inhibition ([6]; cisplatin combo, at 0.05 µM) was 83.9% and 80.3% and the inhibition ([6]; cisplatin combo, at 0.5 µM) was -1.65% and -31.4%. The inhibition ([6]; cisplatin combo, at 5 µM) was -26.1% and -13.8%, the inhibition ([6]; measured here: 5 uM single agent, at 5 µM) was -14% and -9.96% and the inhibition ([7]; at 0.5 µM) was 30% (inactive) and 36% (inactive). For the same compound, the inhibition [7, 19] was -28.7% and -30.1%, the inhibition [7, 22] was 65% and 50% and the inhibition [7, 23] was 97% and 96%. The inhibition ([8]; at 0.5 µM) was 21% (inactive) and 24% (inactive), the inhibition ([8]; measured here: with BGB IC20, at 0.5 µM) was 43.2% and 13.5% and the inhibition ([8]; measured here: with BGB IC20, at 5 µM) was 97.2% and 95.3%. The inhibition ([8]; measured here: with cisplatin IC20, at 0.5 µM) was 15.4% and 37.9%, the inhibition ([8]; measured here: with cisplatin IC20, at 5 µM) was 97.9% and 96.5% and the inhibition ([8]; single agent, at 5 µM) was 91.8% and 89.6%. For the same compound, the inhibition ([9]; at 0.5 µM) was -40.8% (inactive) and -34.5% (inactive), the inhibition ([9]; measured here: combination with BGB at IC20, at 0.5 µM) was -53.4% and -17.4% and the inhibition ([9]; measured here: combination with cisplatin at IC20, at 0.5 µM) was -22.2% and -51.8%. The inhibition ([10]; at 0.5 µM) was 19.9% (inactive) and 36% (inactive), the inhibition ([10]; measured here: combo with BGB at IC20, at 0.5 µM) was 24.3% and 36.2% and the inhibition ([10]; measured here: combo with cisplatin at IC20, at 0.5 µM) was 28.3% and 50.6%. The inhibition ([11]; at 0.5 µM) was 6.29% (inactive) and 20.9% (inactive), the inhibition ([11]; measured here: inhibition with BGB combination, at 0.05 µM) was -10.5% and -21.7% and the inhibition ([11]; measured here: inhibition with cisplatin combination, at 0.05 µM) was -34.6% and -15.2%. The inhibition ([12]; at 0.5 µM) was 19.4% (inactive) and 17.9% (inactive), the inhibition [12, 22] was 42.4% and 41% and the inhibition [12, 23] was 91.1% and 92.2%. For the same compound, the inhibition ([13]; at 0.5 µM) was -0.59% (inactive) and 2.18% (inactive), the inhibition ([13]; measured here: BGB combination, at 0.5 µM) was -5.08% and -6.18% and the inhibition ([13]; measured here: BGB combination, at 5 µM) was 27.2% and 23.4%. The inhibition ([13]; measured here: cisplatin combination, at 0.5 µM) was -7.52% and 1.65%, the inhibition ([13]; measured here: cisplatin combination, at 5 µM) was 37.2% and 38.6% and the inhibition ([14]; BGB combination, concentration series, at 5 µM) was 85.3% and 82.2%. For the same compound, the inhibition ([14]; at 0.5 µM) was 1.02% (inactive) and 1.89% (inactive), the inhibition ([14]; cisplatin combination, concentration series, at 5 µM) was 98.1% and 92.9% and the inhibition ([15]; at 0.5 µM) was -0.32% (inactive) and -2.77% (inactive). For the same compound, the inhibition ([15]; measured here: combo with BGB IC20, at 0.5 µM) was -0.373% and -1.39%, the inhibition ([15]; measured here: combo with cisplatin IC20, at 0.5 µM) was -8.73% and -1.18% and the inhibition ([16]; at 0.5 µM) was 39.6% (inactive) and 45% (inactive). For the same compound, the inhibition ([16]; cisplatin combination, at 0.5 µM) was 58.4% and 61.5%, the inhibition ([16]; cisplatin combination, at 5 µM) was 87.7% and 92.4% and the inhibition ([16]; measured here: BGB IC40 combination 0.05 uM, at 0.05 µM) was -24% and -23.6%. For the same compound, the inhibition ([16]; single agent, at 5 µM) was 65.3% and 57.1%, the inhibition ([17]; at 0.5 µM) was 43.9% (inactive) and 41.5% (inactive) and the inhibition ([17]; cisplatin combo, at 5 µM) was 93.2% and 98.3%. For the same compound, the inhibition ([17]; measured here: BGB IC40 combination, at 0.05 µM) was -7.17% and -21.6%, the inhibition [17, 22] was 52.2% and 77.9% and the inhibition ([17]; single agent, at 5 µM) was 82.6% and 79%. The inhibition ([18]; at 0.5 µM) was 45.6% (inactive) and 32.9% (inactive), the inhibition [18, 20] was 25.5% and 27% and the inhibition [18, 21] was 54.9% and 35.9%. The inhibition ([18]; single agent, at 0.05 µM) was -31.6% and 15.5% and the inhibition ([18]; single agent, at 5 µM) was 32.4% and 21.9%.
For `O=c1oc2c(C3OCCCO3)c(O)ccc2c2c1CNCC2`, the outcome [1] was “inactive”, the outcome [2] was “inactive” and the outcome [3] was “inactive”.
